Screening results: PubChem, National Center for Advancing Translational Sciences (NCATS)
Sampled rows, rich in hits. Any-hit rate of the full collection: about 6.5%.
VACV Venus inh – inhibitors of vaccinia virus (Venus reporter). 330,000 compounds, 0.46% hits. Potency, µM (doses to about 36.5 µM), most hits filed as inhibitors. Vaccinia virus Venus reporter expression, fluorescence; calls by dose curve; tested in A549 cells; further: nearly all actives have a fitted effect of over 30% in size
FMDV antiviral – blocks foot and mouth disease virus; FMDV antiviral cell-based qHTS; Potency, µM (highest dose often 57.9 µM), actives largely listed as inhibitors; 410,000 compounds, 1.2% hits; AID 1159524; calls by dose curve; tested in HEK293T cells; further: read-out not given here; nearly all actives have a fitted effect of over 45% in size
MARV entry inh – Marburg virus entry inhibition; Potency, µM (titrated, usually from 37.8 µM), actives largely listed as inhibitors; Marburg virus pseudotyped entry inhibition, cell reporter; 300,000 compounds, 1.8% hits; calls by dose curve; tested in HEK293 cells
HCMV antiviral – inhibitors of human cytomegalovirus | HFF cells, HCMV-luciferase reporter, 72 h; hits give low values | 410,000 compounds, 4.5% hits | activity change, negative = inhibition, % at 57.5 µM; in the data active means activity change below about -60%; inconclusive means no clear call, values can overlap the other calls; inactive means above about -39%
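Human foreskin fibroblasts infected with luciferase-reporter HCMV at MOI 1 PFU/cell, compounds at two doses. Luciferase measured 72 h post infection; normalized to buffer-only basal and Salinomycin (10uM) controls.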
LASV entry inh – inhibitors of Lassa virus binding or cell entry. Lassa virus pseudotype entry inhibition, cell reporter. Potency, µM (series often up to 37.9 µM), actives largely listed as inhibitors. 300,000 compounds, 1.2% hits; calls by dose curve; tested in HEK293 cells; further: nearly all actives have a fitted effect of over 50% in size
Vaccinia mCherry – vaccinia inhibition (mCherry reporter); Vaccinia virus mCherry reporter infection, fluorescence; Potency, µM (highest dose often 36.5 µM), actives largely listed as inhibitors; 310,000 compounds, 0.63% hits; AID 720579; calls by dose curve; tested in A549 cells; further: nearly all actives have a fitted effect of over 35% in size
Hits are given with their value; . = inactive; ? = inconclusive; / = not tested or not shown; [ ] = another dose, or the depositor's remark.

SMILES	VACV Venus inh	FMDV antiviral	MARV entry inh	HCMV antiviral	LASV entry inh	Vaccinia mCherry
COC(=O)N1CCC2(CCN(C(=O)NC(C)C)CC2)CC1	/	.	/	/	/	/
Clc1ccc(Nc2nnc(-c3ccc4c(c3)OCO4)o2)cc1	/	/	/	.	/	/
COc1cccc(OC)c1C(=O)Nc1sc2c(c1C(N)=O)CCN(Cc1ccccc1)C2	.	?	/	.	/	.
O=C(Nc1cccc(S(=O)(=O)C(F)F)c1)c1ccc(S(=O)(=O)N2CCCC2)cc1	?	.	?	?	5µM	.
COc1ccc(CCN2C(=O)c3[nH]nc(-c4ccccc4O)c3C2c2cccc(O)c2)cc1OC (stereo unspecified)	.	.	.	.	?	?
CCOc1ccc(CCNC(=O)c2cc3c(-c4ccccc4F)nn(C)c3s2)cc1OCC	?	?	?	-65	?	?
CCC(CO)Oc1cc(NCc2cccc(C)c2)c2ncn(C(C)C)c2c1 (stereo unspecified)	.	.	/	-76	/	?
CC(C)CCNC(=O)CN1C(=O)c2cccnc2Sc2ccccc21	.	.	/	.	.	.
CCOC(=O)c1c(C)nc(C)c(C(=O)OCC)c1-c1ccccc1	/	.	.	.	.	/
CCN(Cc1ccccc1)C(=O)Cn1c(=O)n(-c2cccc(C)c2)c(=O)c2c1c1cc(C)ccc1n2C	.	.	/	.	.	.
Cn1c(/C=C/c2cccc([N+](=O)[O-])c2)c([N+](=O)[O-])c(=O)n(C)c1=O	?	13µM	8.9µM	-102	?	?
CNC(=O)C1CCC(Cn2c(=O)[nH]c3ccsc3c2=O)CC1 (stereo unspecified)	.	.	/	.	.	.
COC(=O)c1sc2ncccc2c1OCc1cccc(Cl)c1	/	.	.	-102.0	.	/
CC[C@]12c3[nH]c4ccc(Cl)cc4c3CCN1C(=O)[C@@H](CC(=O)NCC13CC4CC(CC(C4)C1)C3)C[C@@H]2C(=O)N1CCN(C(=O)c2ccco2)CC1	14µM	?	/	-106	/	11µM
COc1cc(Cl)c(NC2=CC(=O)C(=O)c3ccccc32)c(OC)c1	/	?	/	-97	/	/
NS(=O)(=O)c1ccc(N=Nc2c(O)[nH]c3ccc(C(=O)NCCc4cnc[nH]4)cc23)cc1	/	/	/	/	5µM	/
CNC(=O)/C(=C/c1ccc2c(c1)OCO2)NC(=O)c1ccc(Br)cc1	.	.	?	.	.	.
CCOC(=O)C1(Cc2ccccc2C(F)(F)F)CCN(C2CCCC2)CC1	.	.	7.9µM	.	?	.
CCOC(=O)/C(=N\Nc1ccccc1[N+](=O)[O-])c1csc(N)n1	?	.	/	-65	/	.
C[C@@H]1CCCCO[C@@H](CN(C)C(=O)CCC(F)(F)F)[C@@H](C)CN([C@H](C)CO)C(=O)c2cc(NS(=O)(=O)c3cccs3)ccc2O1	/	/	/	.	/	/
O=C(NC(=S)Nc1ccccc1N1CCCCC1)c1ccco1	.	22µM	.	-71	.	.
O=C(Nc1nc(-c2ccc(S(=O)(=O)N3CCCCCC3)cc2)cs1)c1cccs1	.	10µM	?	.	.	.
CCc1c(C)nc2nncn2c1NCc1ccc(Cl)cc1	?	?	?	-69	.	.
CC12CC[C@H]3[C@@H](CCC4(O)C[C@H](O)CCC34/C=N/NC(=O)c3ccccc3[N+](=O)[O-])C1(O)CCC2C1=CC(=O)OC1 (stereo partly specified)	10µM	.	?	-77.7	?	?
Fc1ccc(C(CCNCc2cccs2)c2ccco2)cc1 (stereo unspecified)	.	.	7.9µM	.	.	.
SMILES	VACV Venus inh	FMDV antiviral	MARV entry inh	HCMV antiviral	LASV entry inh	Vaccinia mCherry
O=C(NCC1CCCO1)c1cc2ccccc2cc1O (stereo unspecified)	.	.	.	.	?	.
CC(C)N(C(=O)[C@H]1CC(CC(=O)NCC23CC4CC(CC(C4)C2)C3)C(=O)N2CCc3c([nH]c4ccccc34)[C@]12C)C(C)C (stereo partly specified)	?	.	/	-73.6	/	?
CCN(CC)S(=O)(=O)c1cccc(NC(=O)C(=O)c2c(-c3ccccc3)cc3ccccn23)c1	.	.	?	-75.3	.	?
Cc1ccccc1NC(=O)c1ccc(N(Cc2ccccc2)S(C)(=O)=O)cc1	.	.	/	?	.	.
COC(=O)c1sc2cccc(F)c2c1S(=O)(=O)NCc1ccc(F)cc1	.	.	/	.	.	.
CC(C)NS(=O)(=O)c1ccc(OCC(=O)N2CCN(c3ccccc3)CC2)cc1	.	.	.	.	.	.
C=C1CCC[C@]2(C)C[C@H]3OC(=O)C(CNC(C)CC)[C@H]3CC12 (stereo partly specified)	/	.	/	.	/	/
Cc1cc(C)c(NC(=O)Cn2c(=O)oc3cc(S(=O)(=O)N4CCCCCC4)ccc32)c(C)c1	.	.	.	-70.3	.	.
CCCCCCCC(=O)N/N=C/c1ccc([N+](=O)[O-])o1	/	.	/	?	/	/
BrC(=C\c1ccccc1)/C=N/n1cnnc1	?	?	/	-99	/	?
O=C(CSc1cccc(C(F)(F)F)c1)NCc1ccccc1	.	.	.	-73	?	.
CCCCNC(=O)Cn1c(SCc2cccc(C)c2)nc2ccncc21	.	/	/	/	/	.
CCC(C)(C)n1nnnc1CN(Cc1ccc(Cl)cc1)Cc1ccco1	.	?	?	-64	.	.
COC(=O)CSC1=C(C#N)C(c2ccc(C)o2)CC(=O)N1 (stereo unspecified)	.	.	1.78µM	.	?	.
Nc1nc(-c2ccccn2)nc(N)c1Cc1c(F)cccc1Cl	.	.	?	-96	?	?
COc1cc(/C(C)=N/NC(=S)NC(C)C)cc(OC)c1OC	.	.	?	-102	.	.
Cc1ccc(S(=O)(=O)N2CCN(C(=O)c3cc4c(s3)CCCC4)CC2)cc1	/	.	/	.	/	/
CCN(CC)c1ccc(NC(=O)c2cccc(OC)c2)c(C)c1	?	.	?	.	?	.
Cc1ccccc1CN(C)Cc1cc(=O)oc2c(C)c(C)ccc12	.	?	4µM	.	2.8µM	.
COc1ccc(OCC(=O)N2c3ccc(C)cc3C3CN(C)CCC32)cc1 (stereo unspecified)	.	.	.	.	.	.
CCN(CC)S(=O)(=O)c1ccc2[nH]cc(C(=O)NCCN3CCCCCC3)c(=O)c2c1	.	.	.	.	?	.
Fc1ccc(N2CCN(Cc3cccn3-c3nnc(N4CCN(C5CCCCC5)CC4)s3)CC2)cc1	.	.	/	.	.	.
Cc1ccc2oc(/N=C(\N)NC(=O)C3CC3)nc2c1	/	.	.	.	/	/
CCOC(=O)N1CCN(c2nc(-c3ccc(Cl)cc3)cs2)CC1	.	/	.	?	.	.
Cc1cc(C)cc(NC(=O)c2cc(S(=O)(=O)N3CCCC3)ccc2F)c1	.	.	/	.	.	.
O=C1C(F)=CC(COC(c2ccccc2)(c2ccccc2)c2ccccc2)OC1n1cc(F)c(=O)[nH]c1=O (stereo unspecified)	?	3.2µM	?	-99	5.6µM	10µM
